How the values were obtained:
[1] = target: Death-associated protein kinase 1 (Homo sapiens) (UniProt P53355); conditions: at 10 µM
[2] = target: Death-associated protein kinase 2 (Homo sapiens) (UniProt Q9UIK4); conditions: at 1 µM
[3] = target: Death-associated protein kinase 2 (Homo sapiens) (UniProt Q9UIK4); conditions: at 10 µM
[4] = target: T1, Serine/threonine-protein kinase DCLK2 (Homo sapiens) (UniProt Q8N568); conditions: at 1 µM
T1 sequence (whole entry): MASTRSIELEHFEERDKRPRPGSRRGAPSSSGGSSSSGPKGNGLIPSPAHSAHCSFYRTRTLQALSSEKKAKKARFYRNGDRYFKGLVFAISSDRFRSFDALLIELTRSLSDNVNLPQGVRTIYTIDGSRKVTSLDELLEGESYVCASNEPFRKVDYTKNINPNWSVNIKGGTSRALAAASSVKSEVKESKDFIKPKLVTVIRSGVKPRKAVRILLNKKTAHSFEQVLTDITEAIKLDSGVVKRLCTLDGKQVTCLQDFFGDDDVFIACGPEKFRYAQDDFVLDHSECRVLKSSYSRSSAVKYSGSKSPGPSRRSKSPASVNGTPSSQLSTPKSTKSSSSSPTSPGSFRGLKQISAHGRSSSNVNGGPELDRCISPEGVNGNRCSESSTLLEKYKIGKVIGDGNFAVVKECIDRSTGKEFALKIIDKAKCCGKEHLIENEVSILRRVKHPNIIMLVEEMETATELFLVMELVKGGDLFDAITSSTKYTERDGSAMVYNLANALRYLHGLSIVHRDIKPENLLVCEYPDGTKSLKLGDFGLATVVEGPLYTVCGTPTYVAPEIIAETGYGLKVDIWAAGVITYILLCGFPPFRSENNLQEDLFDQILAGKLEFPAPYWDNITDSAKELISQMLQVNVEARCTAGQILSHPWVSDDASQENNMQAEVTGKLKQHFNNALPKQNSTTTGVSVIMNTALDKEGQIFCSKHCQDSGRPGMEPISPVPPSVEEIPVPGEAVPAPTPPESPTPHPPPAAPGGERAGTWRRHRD

[5] = target: T1, Serine/threonine-protein kinase DCLK2 (Homo sapiens); conditions: at 10 µM
[6] = target: T2, Discoidin domain-containing receptor 2 (Homo sapiens) (UniProt Q16832); conditions: at 10 µM
T2 sequence (whole entry): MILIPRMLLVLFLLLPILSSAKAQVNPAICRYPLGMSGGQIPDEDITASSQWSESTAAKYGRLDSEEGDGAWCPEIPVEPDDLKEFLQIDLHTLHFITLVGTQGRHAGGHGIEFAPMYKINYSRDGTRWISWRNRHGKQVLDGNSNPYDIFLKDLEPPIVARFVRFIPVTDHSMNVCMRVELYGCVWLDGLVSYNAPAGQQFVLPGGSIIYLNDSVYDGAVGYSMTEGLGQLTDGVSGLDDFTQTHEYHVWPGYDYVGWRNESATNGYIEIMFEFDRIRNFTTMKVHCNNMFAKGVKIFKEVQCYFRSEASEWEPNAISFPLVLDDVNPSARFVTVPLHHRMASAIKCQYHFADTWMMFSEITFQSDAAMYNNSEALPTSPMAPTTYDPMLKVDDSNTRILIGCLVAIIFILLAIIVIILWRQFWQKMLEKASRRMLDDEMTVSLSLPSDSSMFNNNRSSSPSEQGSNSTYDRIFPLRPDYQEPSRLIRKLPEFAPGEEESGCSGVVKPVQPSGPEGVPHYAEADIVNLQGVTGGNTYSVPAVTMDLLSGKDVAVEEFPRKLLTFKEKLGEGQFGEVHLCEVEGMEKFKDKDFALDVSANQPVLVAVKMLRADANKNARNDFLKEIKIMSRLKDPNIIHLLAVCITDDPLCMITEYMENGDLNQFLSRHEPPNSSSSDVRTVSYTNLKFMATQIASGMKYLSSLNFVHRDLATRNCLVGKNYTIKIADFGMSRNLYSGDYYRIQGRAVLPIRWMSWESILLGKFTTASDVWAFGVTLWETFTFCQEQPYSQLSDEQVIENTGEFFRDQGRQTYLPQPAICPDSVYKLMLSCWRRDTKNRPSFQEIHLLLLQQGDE

[7] = target: T3, Myotonin-protein kinase (Homo sapiens) (UniProt Q09013); conditions: at 1 µM
T3 sequence (whole entry): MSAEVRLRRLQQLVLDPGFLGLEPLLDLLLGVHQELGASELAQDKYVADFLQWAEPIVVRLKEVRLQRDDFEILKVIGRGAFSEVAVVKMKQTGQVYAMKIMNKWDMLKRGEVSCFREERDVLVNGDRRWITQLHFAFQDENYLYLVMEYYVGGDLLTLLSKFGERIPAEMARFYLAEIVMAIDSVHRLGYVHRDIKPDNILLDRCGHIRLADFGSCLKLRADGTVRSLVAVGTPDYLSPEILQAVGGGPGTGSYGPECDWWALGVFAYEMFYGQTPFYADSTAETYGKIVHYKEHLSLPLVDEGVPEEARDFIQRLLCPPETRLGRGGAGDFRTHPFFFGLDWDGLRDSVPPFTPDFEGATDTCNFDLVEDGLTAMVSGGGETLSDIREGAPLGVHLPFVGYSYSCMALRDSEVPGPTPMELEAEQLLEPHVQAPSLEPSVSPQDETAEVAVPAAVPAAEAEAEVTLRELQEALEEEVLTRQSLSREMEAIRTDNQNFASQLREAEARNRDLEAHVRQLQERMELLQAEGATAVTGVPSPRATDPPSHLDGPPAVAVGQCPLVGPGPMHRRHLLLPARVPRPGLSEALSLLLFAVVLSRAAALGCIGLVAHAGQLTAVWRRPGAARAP

[8] = target: T3, Myotonin-protein kinase (Homo sapiens); conditions: at 10 µM
[9] = target: T4, Dual specificity tyrosine-phosphorylation-regulated kinase 2 (Homo sapiens) (UniProt Q92630); conditions: at 10 µM
T4 sequence (whole entry): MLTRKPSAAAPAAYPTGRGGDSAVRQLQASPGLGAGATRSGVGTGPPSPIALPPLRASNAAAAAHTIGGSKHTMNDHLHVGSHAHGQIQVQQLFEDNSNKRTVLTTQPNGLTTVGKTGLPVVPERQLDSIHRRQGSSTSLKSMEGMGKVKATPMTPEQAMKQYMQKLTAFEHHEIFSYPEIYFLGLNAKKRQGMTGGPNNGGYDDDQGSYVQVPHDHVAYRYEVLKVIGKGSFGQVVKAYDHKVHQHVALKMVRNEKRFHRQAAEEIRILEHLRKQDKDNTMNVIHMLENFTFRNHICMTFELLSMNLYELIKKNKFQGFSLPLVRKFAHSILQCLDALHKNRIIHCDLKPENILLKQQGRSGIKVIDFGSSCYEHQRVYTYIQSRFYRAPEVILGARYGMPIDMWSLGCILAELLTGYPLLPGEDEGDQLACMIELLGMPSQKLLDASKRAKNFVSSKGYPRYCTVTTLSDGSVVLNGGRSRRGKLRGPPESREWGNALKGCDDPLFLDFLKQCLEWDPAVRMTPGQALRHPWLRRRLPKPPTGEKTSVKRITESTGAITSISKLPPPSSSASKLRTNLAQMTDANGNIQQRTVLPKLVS

[10] = target: T5, Ephrin type-A receptor 1 (Homo sapiens) (UniProt P21709); conditions: at 1 µM
T5 sequence (whole entry): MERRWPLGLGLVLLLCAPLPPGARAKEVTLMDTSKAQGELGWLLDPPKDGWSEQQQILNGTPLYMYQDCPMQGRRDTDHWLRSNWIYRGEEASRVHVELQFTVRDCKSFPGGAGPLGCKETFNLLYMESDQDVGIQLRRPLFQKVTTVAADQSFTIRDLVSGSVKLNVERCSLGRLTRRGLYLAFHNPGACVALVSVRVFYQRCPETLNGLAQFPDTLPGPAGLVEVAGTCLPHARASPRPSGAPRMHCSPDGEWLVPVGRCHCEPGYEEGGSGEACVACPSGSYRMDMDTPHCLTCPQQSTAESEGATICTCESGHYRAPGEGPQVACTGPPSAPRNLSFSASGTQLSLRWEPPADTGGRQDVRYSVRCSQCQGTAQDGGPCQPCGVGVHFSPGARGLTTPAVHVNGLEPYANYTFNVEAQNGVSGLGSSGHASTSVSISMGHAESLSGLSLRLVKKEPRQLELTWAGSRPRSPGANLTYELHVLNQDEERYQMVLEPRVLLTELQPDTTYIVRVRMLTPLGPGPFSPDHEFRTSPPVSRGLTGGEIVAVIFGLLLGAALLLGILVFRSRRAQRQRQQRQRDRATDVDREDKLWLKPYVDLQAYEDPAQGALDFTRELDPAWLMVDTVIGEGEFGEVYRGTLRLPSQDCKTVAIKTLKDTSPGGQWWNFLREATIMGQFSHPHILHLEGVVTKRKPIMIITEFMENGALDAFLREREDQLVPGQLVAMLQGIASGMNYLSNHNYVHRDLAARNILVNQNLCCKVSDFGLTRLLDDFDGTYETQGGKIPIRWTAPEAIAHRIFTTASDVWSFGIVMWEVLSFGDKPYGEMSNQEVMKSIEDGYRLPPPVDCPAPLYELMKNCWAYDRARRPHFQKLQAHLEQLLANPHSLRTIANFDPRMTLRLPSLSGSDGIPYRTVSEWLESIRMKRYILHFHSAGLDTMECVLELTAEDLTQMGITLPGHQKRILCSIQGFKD

[11] = target: T5, Ephrin type-A receptor 1 (Homo sapiens); conditions: at 10 µM
[12] = target: T6, Ephrin type-A receptor 3 (Homo sapiens) (UniProt P29320); conditions: at 1 µM
T6 sequence (whole entry): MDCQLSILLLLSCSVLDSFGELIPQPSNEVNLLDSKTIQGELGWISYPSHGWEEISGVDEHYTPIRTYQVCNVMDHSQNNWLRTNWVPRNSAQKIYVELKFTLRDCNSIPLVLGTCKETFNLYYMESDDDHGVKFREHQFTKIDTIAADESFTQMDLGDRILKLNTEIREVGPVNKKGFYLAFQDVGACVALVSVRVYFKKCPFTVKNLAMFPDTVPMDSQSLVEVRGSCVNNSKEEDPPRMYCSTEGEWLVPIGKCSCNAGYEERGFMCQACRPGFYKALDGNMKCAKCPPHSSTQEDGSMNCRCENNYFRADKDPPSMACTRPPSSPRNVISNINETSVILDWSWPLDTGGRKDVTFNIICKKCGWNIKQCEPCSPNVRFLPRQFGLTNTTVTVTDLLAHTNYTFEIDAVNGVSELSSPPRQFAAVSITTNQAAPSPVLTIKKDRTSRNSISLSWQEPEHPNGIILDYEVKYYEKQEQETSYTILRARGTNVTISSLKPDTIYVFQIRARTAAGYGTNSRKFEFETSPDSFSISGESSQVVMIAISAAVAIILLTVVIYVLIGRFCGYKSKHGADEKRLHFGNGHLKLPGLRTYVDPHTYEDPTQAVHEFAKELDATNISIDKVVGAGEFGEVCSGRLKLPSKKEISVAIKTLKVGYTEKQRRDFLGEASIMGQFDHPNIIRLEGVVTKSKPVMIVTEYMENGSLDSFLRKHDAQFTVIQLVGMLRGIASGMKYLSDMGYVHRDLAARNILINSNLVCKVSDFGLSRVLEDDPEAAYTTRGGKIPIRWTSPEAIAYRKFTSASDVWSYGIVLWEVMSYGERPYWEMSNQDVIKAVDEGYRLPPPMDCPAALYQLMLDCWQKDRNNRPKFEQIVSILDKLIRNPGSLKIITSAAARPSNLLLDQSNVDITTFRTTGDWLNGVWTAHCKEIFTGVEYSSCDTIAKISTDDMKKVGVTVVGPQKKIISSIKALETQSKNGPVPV

[13] = target: T2, Discoidin domain-containing receptor 2 (Homo sapiens); conditions: at 1 µM
[14] = target: T7, Serine/threonine-protein kinase 17A (Homo sapiens) (UniProt Q9UEE5); conditions: at 1 µM
T7 sequence (whole entry): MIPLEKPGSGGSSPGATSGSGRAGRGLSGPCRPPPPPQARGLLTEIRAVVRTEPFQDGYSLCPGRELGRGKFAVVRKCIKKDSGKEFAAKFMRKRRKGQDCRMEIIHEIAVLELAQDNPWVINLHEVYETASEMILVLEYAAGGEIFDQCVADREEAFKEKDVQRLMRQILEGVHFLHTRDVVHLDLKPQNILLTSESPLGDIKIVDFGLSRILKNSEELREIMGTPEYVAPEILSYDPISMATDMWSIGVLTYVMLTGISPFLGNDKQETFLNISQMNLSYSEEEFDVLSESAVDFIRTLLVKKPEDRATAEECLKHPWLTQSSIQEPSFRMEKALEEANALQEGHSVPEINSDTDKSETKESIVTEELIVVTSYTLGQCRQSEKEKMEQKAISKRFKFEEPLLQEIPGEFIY

[15] = target: T7, Serine/threonine-protein kinase 17A (Homo sapiens); conditions: at 10 µM
[16] = target: T4, Dual specificity tyrosine-phosphorylation-regulated kinase 2 (Homo sapiens); conditions: at 1 µM
[17] = target: Ephrin type-A receptor 2 (Homo sapiens) (UniProt P29317); conditions: at 1 µM
Sequence of Ephrin type-A receptor 2 (Homo sapiens) (P29317 whole entry): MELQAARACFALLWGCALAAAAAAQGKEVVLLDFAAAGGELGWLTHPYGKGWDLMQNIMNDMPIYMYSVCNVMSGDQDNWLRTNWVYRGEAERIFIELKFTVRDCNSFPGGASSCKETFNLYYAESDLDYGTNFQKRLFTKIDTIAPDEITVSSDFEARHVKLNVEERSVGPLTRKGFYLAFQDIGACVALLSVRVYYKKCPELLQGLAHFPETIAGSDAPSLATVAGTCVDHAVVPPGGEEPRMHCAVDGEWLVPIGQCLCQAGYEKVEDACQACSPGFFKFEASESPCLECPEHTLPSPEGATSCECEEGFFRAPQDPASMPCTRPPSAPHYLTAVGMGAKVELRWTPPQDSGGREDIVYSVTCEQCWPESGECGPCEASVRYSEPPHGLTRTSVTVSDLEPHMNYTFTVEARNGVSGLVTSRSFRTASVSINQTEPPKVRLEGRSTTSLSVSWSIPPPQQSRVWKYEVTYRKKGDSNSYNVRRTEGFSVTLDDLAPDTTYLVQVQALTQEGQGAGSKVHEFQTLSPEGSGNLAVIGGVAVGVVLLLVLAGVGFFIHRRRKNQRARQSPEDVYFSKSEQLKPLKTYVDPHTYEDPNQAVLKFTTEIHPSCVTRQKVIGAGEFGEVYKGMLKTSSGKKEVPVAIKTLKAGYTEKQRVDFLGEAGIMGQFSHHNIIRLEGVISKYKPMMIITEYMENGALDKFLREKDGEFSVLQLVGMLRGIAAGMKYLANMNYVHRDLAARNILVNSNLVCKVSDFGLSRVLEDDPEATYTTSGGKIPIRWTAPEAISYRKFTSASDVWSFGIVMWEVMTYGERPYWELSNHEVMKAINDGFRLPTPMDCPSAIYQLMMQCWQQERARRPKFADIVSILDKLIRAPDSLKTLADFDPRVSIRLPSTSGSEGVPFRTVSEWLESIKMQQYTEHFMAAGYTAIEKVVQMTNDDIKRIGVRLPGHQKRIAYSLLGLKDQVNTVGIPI

[18] = target: Ephrin type-A receptor 2 (Homo sapiens) (UniProt P29317); conditions: at 10 µM

Sequence of Death-associated protein kinase 2 (Homo sapiens) (Q9UIK4 whole entry, looked up): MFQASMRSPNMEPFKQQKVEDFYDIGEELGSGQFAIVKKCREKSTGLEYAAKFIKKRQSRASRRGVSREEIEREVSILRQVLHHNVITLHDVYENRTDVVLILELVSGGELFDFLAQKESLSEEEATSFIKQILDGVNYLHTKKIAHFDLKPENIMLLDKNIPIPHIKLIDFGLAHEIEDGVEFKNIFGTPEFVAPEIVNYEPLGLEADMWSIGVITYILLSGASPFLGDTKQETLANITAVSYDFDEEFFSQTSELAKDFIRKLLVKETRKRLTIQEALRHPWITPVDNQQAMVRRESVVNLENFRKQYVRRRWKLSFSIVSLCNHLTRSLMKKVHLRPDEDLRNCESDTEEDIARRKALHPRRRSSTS
Sequence of Death-associated protein kinase 1 (Homo sapiens) (P53355 whole entry, looked up): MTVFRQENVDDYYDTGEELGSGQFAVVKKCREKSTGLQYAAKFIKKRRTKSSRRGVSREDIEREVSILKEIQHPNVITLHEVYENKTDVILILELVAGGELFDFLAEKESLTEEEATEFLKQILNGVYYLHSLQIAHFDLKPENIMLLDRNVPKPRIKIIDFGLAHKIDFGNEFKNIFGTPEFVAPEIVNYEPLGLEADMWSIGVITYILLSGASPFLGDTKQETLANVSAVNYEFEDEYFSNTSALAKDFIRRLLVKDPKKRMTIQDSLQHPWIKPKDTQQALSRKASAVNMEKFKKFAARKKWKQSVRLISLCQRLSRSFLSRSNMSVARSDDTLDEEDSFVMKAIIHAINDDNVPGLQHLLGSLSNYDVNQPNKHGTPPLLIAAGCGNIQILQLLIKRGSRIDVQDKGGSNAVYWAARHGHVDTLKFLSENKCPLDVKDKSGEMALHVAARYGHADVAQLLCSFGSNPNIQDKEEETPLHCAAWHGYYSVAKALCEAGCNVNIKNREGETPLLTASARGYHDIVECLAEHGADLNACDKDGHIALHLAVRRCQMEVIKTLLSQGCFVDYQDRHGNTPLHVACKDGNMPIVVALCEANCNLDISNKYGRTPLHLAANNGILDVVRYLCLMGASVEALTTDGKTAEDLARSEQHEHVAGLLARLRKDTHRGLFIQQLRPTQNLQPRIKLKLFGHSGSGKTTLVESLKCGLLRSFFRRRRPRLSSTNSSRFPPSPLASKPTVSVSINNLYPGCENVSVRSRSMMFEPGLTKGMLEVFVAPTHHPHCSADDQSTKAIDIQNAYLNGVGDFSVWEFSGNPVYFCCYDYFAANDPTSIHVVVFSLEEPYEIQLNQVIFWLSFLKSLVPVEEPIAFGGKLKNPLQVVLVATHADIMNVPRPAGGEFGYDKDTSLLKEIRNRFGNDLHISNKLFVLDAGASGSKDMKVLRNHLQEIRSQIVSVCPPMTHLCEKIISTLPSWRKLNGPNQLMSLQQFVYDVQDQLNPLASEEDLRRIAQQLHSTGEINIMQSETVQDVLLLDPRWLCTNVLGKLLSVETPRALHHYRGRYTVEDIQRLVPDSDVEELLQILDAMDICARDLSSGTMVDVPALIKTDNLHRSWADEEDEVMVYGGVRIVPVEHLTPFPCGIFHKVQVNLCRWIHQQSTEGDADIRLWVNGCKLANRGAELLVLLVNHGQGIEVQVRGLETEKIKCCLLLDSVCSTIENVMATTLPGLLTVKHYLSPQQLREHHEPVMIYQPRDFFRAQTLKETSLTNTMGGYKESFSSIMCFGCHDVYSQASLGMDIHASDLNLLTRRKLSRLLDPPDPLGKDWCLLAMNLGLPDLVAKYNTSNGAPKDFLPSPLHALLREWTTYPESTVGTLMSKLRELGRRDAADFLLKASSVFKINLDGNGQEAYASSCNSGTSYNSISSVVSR

Structure (SMILES) | residual activity [1] [%] | residual activity [2] [%] | residual activity [3] [%] | residual activity [4] [%] | residual activity [5] [%] | residual activity [6] [%] | residual activity [7] [%] | residual activity [8] [%] | residual activity [9] [%] | residual activity [10] [%] | residual activity [11] [%] | residual activity [12] [%] | residual activity [13] [%] | residual activity [14] [%] | residual activity [15] [%] | residual activity [16] [%] | residual activity [17] [%] | residual activity [18] [%]
CCCC(=O)Oc1ccc2[nH]c(C(=O)c3cc4ccccc4[nH]3)cc2c1 | 68 | 95 | 104 | 82 | 93 | 101 | 132 | 133 | 102 | 88 | 94 | 107 | – | – | – | – | – | –
O=C(O)/C=C/c1cc(Br)c(Br)c(Br)c1Br | 62 | 91 | 39 | 98 | 68 | 95 | 93 | 76 | 38 | 104 | 91 | 101 | 93 | 79 | 39 | 92 | – | –
Nc1ncnc2c1cnn2-c1ccccc1 | 86 | 95 | – | 71 | 69 | – | – | – | 44 | 85 | 88 | 100 | – | – | 68 | 85 | – | –
O=C1Nc2ccc(Cl)cc2/C1=C/c1cc(Cl)c(O)c(Cl)c1 | 46 | 69 | 28 | 61 | 73 | – | – | 138 | 70 | 84 | 87 | 91 | – | 71 | 17 | 83 | 99 | 76
Nc1n[nH]c2nc3ccccc3nc12 | 96 | – | – | 98 | 84 | – | 98 | 76 | 41 | 87 | 83 | 98 | – | 86 | 50 | 92 | – | –
CSc1nc(-c2ccc(F)cc2)c(-c2ccnc(NC(C)c3ccccc3)c2)[nH]1 (configuration not stated) | 96 | 101 | 95 | 137 | 100 | 93 | – | – | 86 | 101 | 78 | – | 98 | – | 72 | – | 87 | –

— ChEMBL document CHEMBL2218924, “A broad activity screen in support of a chemogenomic map for kinase signalling research and drug discovery” (Biochem J, 2013)
